For assay [1], the target named is Albumin (Bos taurus) (UniProt P02769). Nature of the assay: compounds binding labelled BSA control protein – biochemical, small-molecule microarray, Alexa647 label, 635/667 nm fluorescence, artefact control for SMM control protein annotation, profiling panel (AID 1118).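 Further: score merges 667 nm emission intensity and signal-to-noise per printed compound spot.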 As to conditions: BSA-A647 binding, fluorescence 635 nm, higher = more signal.
Assay [2] can be described thus: probe aXIP binding to arrayed compounds – biochemical, NeuroSMM set, 635/667 nm fluorescence, primary screen (AID 1119).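 Further: probe is the protein aXip251-270 applied at 1 µg/mL to compound-printed slides; binding of probe to printed compounds measured as 667 nm fluorescence plus signal to noise.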 As to conditions: small-molecule microarray, higher = more signal, called active from +8 up or from −8 down.
Assay [3] in a line: probe aNOTCH3 binding on compound microarray – biochemical, small-molecule microarray, 635/667 nm fluorescence, primary screen (AID 1120).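 Further: probe is a biotin-tagged antibody raised against NOTCH3 rather than NOTCH3 protein; score merges spot fluorescence near 667 nm with spot signal to noise.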 Conditions: higher = more signal.
Assay [4] is described as follows: probe aNOTCH2 binding on compound microarray – biochemical, small-molecule microarray, 635/667 nm fluorescence, primary screen (AID 1121).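 Further: score merges feature fluorescence read at 667 nm with its signal to noise.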 Conditions: higher = more signal.
The target of assay [5] is Carbonic anhydrase 2 (Homo sapiens) (UniProt P00918). Nature of the assay: compounds binding carbonic anhydrase 2 – biochemical, small-molecule microarray, Alexa647-labelled CAII, profiling panel (AID 1122). As to conditions: CAII-A647 binding fluorescence, higher = more signal.
A short description of assay [6]: COS7 lysate on small-molecule microarray, probe aHis, 635 nm (AID 1123).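 Further: z-score combines 667nm fluorescence intensity with signal-to-noise per printed compound spot.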 Conditions: COS7 cell lysate, fluorescence, higher = more signal.
A short description of assay [7]: probe aLAP1 signal on lysate-treated microarray – cell lysate, small-molecule microarray, COS7 lysate, primary screen (AID 1124).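 Further: lysate comes from COS7 cells expressing LAP1 and is applied at 0.3 µg/mL; score merges spot fluorescence near 667 nm with signal-to-noise over triplicate slides.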 As to conditions: probe aLAP1, fluorescence, higher = more signal.
Assay [8] concerns Sam68 (KHDRBS1). Nature of the assay: compounds binding KHDRBS1 protein – biochemical, small-molecule microarray, 635 nm fluorescence, primary screen (AID 1125).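 Further: score merges 667 nm channel intensity with signal to noise over triplicate slides.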 Conditions: higher = more signal.
Assay [9] deals with Chordin-like protein 2 (CHRDL2). As to the kind of experiment: compounds binding chordin-like 2 – biochemical, small-molecule microarray, 635 nm fluorescence, primary screen (AID 1126).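 Further: printed compound slides probed with Chrdl2 protein at 4 µg/mL for 1 h at 4 C; score merges 667 nm emission intensity with signal to noise over three replicate slides.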 As to conditions: fluorescence 635 nm, higher = more signal.
The target of assay [10] is Concanavalin-A (Canavalia ensiformis) (UniProt P02866). Nature of the assay: compounds binding concanavalin A lectin – biochemical, small-molecule microarray, Alexa647 label, 635 nm, artefact control for SMM control protein annotation, primary screen (AID 1127).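 Further: z combines 667 nm emission intensity with signal-to-noise across three replicate slides.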 Conditions: ConA-A647 binding fluorescence, higher = more signal.
A short description of assay [11]: compounds binding Alexa647 anti-His antibody – biochemical, small-molecule microarray, 635 nm fluorescence, artefact control for SMM control protein annotation, primary screen (AID 1128).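 Further: score merges feature fluorescence with signal-to-noise for each printed compound spot.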 As to conditions: higher = more signal.
Assay [12] concerns Human papillomavirus type 1a E7 protein (residues 1-88). As to the kind of experiment: HPV1a E7 small-molecule binders, primary screen, biochemical, small-molecule microarray, residues 1-88, 635 nm (AID 1129). Conditions: small-molecule microarray binding, fluorescence 635 nm; higher = more signal.
Assay [13] addresses Focal adhesion kinase 1 (Homo sapiens) (UniProt Q05397). Nature of the assay: PTK2 protein binding on printed compound slides – biochemical, small-molecule microarray, 635/667 nm fluorescence, BSA, DTT, primary screen (AID 1130).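 Further: composite of spot emission at 667 nm and signal to noise over triplicate slides.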 Conditions: 635 nm fluorescence, higher = more signal.
For assay [14], the system named is Fibrinogen (Alexa647-labelled). Nature of the assay: Alexa647-fibrinogen binding to printed small molecules – biochemical, small-molecule microarray, 635/667 nm fluorescence, artefact control for SMM control-protein annotation, profiling panel (AID 1131).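 Further: z-score merges 667 nm fluorescence with per-spot signal-to-noise over triplicate slides.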 Conditions: fibrinogen-A647 binding fluorescence, higher = more signal.
In assay [15] the target is Follistatin (Homo sapiens) (UniProt P19883). Nature of the assay: FST protein binding to printed compounds – biochemical, small-molecule microarray, 635/667 nm fluorescence, primary screen (AID 1132). As to conditions: 635 nm fluorescence, higher = more signal.
In assay [16] the target is Fibroblast growth factor 2 (Homo sapiens) (UniProt P09038). As to the kind of experiment: basic fibroblast growth factor binding to printed compounds – biochemical, small-molecule microarray, 635/667 nm fluorescence, primary screen (AID 1133). Conditions: FGF2, fluorescence 635/667, higher = more signal.
Assay [17] is described as follows: JC-1 mitochondrial potential readout, lung cancer cells – cell-based, A549, JC-1 fluorescence, basal, 24 h, 100 nL, profiling panel (AID 1138).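 Further: A549 lung adenocarcinoma cells under basal conditions with no added stimulus; test concentration not given here.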 Conditions: higher = more signal.
In assay [18] the test system is Lefty1. As to the kind of experiment: Lefty1 protein binding to printed compounds – biochemical, small-molecule microarray, 635/667 nm fluorescence, primary screen (AID 1139). Conditions: fluorescence 635/667, higher = more signal.
For assay [19], the system named is wheat germ agglutinin (Triticum aestivum), Alexa647-labelled. As to the kind of experiment: Alexa647-WGA lectin binding to printed small molecules – biochemical, small-molecule microarray, 635/667 nm fluorescence, artefact control for SMM control-protein annotation, profiling panel (AID 1140).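 Further: score merges 667 nm feature emission with signal to noise over triplicate slides.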 As to conditions: WGA-A647 binding, 635 nm fluorescence, higher = more signal.

Assay [20] deals with Luciferin 4-monooxygenase (Photinus pyralis) (UniProt P08659). As to the kind of experiment: inhibition of purified Photinus pyralis luciferase – biochemical, luminescence, purified enzyme, 2006 set, primary screen (AID 1141).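 Further: cell-free assay with purified firefly luciferase at 100 ng per well in PBS; test concentration not given here.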 Conditions: purified firefly luciferase, SteadyGlo luminescence, 30 min; higher = more signal, called active from +8 up or from −8 down.

This passage reports composite z-score, composite Z-score and z-score results from PubChem BioAssay.

Calls of active or inactive are those of the source.

Chain of Follistatin (Homo sapiens) (P19883 whole entry, looked up): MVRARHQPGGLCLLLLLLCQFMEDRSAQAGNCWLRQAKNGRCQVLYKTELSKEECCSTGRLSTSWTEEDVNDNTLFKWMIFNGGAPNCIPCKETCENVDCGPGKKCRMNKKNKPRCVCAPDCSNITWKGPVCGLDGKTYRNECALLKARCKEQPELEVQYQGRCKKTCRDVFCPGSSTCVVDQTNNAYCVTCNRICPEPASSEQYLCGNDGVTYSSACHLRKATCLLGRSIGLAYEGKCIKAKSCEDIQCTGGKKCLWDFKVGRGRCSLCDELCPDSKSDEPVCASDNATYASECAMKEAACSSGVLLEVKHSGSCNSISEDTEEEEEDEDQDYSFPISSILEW
Chain of Focal adhesion kinase 1 (Homo sapiens) (Q05397 whole entry, looked up): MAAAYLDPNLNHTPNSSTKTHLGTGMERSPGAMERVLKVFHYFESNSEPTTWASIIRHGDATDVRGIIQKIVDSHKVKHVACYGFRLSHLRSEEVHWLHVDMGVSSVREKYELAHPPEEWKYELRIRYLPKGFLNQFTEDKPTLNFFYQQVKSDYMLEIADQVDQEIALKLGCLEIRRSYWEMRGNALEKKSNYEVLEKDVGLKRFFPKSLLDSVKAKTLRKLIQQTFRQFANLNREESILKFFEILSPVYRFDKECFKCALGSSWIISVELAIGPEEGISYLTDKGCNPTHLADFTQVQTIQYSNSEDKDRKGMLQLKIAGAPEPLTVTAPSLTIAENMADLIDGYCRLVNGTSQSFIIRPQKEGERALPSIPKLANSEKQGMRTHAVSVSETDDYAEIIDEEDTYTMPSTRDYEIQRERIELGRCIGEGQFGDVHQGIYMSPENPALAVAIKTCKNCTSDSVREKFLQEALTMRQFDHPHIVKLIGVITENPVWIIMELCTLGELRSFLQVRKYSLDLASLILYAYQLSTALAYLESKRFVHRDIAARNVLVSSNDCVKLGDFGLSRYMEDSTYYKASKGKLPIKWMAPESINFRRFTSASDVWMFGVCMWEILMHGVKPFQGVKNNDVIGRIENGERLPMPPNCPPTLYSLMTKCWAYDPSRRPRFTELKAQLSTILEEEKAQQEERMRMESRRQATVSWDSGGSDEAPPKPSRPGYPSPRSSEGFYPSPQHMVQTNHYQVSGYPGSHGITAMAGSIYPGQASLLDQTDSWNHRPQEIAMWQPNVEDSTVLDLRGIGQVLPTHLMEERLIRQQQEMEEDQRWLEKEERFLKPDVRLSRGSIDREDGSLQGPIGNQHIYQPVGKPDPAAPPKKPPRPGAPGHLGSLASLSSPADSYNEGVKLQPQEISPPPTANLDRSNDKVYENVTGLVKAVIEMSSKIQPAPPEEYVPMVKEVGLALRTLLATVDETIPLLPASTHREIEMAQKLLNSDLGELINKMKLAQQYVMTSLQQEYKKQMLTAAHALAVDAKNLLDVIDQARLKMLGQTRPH
Chain of Concanavalin-A (Canavalia ensiformis) (P02866 whole entry, looked up): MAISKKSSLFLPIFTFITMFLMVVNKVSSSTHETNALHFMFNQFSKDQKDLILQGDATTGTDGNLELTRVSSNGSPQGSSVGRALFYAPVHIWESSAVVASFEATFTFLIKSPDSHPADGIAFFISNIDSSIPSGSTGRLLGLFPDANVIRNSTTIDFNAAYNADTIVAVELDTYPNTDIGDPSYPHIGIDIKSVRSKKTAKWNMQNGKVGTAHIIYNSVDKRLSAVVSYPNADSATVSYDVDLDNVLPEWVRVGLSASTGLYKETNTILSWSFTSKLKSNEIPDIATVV
Chain of Albumin (Bos taurus) (P02769 whole entry, looked up): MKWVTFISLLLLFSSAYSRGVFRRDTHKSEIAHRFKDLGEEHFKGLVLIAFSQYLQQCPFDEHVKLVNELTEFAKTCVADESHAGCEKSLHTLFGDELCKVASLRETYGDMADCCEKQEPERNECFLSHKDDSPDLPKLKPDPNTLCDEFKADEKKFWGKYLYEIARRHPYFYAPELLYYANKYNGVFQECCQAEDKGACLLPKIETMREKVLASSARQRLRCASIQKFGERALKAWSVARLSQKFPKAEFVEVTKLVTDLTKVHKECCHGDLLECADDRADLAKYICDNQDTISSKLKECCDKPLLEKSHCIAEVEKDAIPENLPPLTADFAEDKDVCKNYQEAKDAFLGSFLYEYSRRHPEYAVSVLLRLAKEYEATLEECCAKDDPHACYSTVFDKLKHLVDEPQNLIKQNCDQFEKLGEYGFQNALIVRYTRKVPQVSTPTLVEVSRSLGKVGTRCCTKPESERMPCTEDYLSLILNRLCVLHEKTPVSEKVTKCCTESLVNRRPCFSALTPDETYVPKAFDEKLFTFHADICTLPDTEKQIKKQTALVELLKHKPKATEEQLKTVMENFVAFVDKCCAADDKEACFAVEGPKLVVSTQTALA
Chain of Fibroblast growth factor 2 (Homo sapiens) (P09038 whole entry, looked up): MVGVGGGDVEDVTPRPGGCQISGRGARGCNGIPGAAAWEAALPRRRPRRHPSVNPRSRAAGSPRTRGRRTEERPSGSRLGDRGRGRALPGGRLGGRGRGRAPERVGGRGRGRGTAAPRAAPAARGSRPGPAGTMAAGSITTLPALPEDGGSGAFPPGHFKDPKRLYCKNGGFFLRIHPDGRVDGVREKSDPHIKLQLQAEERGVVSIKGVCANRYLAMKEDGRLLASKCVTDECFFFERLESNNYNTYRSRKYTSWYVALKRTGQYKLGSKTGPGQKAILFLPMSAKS
Chain of Luciferin 4-monooxygenase (Photinus pyralis) (P08659 whole entry, looked up): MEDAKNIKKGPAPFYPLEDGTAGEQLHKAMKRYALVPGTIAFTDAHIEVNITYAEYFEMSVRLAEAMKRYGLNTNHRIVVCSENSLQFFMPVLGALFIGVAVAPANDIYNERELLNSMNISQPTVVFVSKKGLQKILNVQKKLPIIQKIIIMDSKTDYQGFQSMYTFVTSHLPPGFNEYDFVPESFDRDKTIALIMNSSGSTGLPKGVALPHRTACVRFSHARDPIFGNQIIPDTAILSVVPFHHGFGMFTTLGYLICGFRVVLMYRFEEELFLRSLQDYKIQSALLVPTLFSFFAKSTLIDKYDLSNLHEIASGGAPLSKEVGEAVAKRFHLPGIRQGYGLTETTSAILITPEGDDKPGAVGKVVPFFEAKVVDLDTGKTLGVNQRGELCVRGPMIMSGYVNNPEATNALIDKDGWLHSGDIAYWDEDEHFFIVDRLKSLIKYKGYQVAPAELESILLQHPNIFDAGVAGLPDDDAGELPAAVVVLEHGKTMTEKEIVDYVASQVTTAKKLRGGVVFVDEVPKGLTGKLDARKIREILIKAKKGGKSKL

Take `O=C1C2C=CC(C(O)c3cccc4ccccc34)N(n3cnnc3)C2C(=O)N1Cc1ccccc1` (stereo not given): the composite z-score was -0.0146 in [1]; 1.28 in assay [3]; 0.747 in assay [4]; 0.754 in assay [5]; 0.434 in assay [6]; 0.544 in assay [7]. The composite z-score was -0.131 in assay [8]; 0.166 in [9]; 0.0912 in [10]; 0.968 in [11]; -0.0247 in [12]; 0.699 in [13]. Moreover, the composite z-score in assay [14] is 0.798; in assay [15], 0.355; in assay [16] it was 0.406; in assay [18], 0.302; in [19] it was 0.872. For the same molecule, the composite Z-score in assay [2] is -0.415 (inactive). For the same molecule, the results for the z-score in [17] and in [20] were -0.94 and 1.06 (inactive), respectively.

Turning to `O=P(NCC1(CC2(c3ccccc3)CO2)CC1)(c1ccccc1)c1ccccc1` (stereo not given), the composite z-score is 0.0287 in [1]; -0.159 in assay [3]; -0.0451 in [4]; 0.692 in assay [5]; 2.49 in assay [6]; 0.106 in assay [7]. The composite z-score is -0.31 in assay [8]; -0.821 in assay [9]; -0.805 in assay [10]; 0.618 in [11]; 0.376 in assay [12]; 0.338 in [13]. The composite z-score in [14] was -1.05; in assay [15] it was -1.23; in [16], -1.36; in [18], -2.28; in assay [19], -0.0073. Moreover, the composite Z-score in [2] was -0.187 (inactive). Besides, the figures for the z-score in assay [17] and in [20] were 1.11 and 1.33 (inactive), respectively.

Consider `COc1ccc([Si](C)(C)[C@H]2[C@H](CCO)O[C@@]3(C(=O)N(Cc4cccc(N5C(=O)c6cccc7cccc5c67)c4)c4ccccc43)[C@@H]2C)cc1`, for which the composite z-score in assay [1] is 0.577; in [3] it was -0.122; in [4], -0.148; in [5], 0.23; in [6] it was 0.856; in [7] it was 1.42. Also, the composite z-score in assay [8] is 1.13; in [9], -0.27; in assay [10], 0.863; in assay [11], 0.86; in assay [12] it was 0.586; in [13], 1.02. The composite z-score in assay [14] was 0.53; in assay [15], -0.16; in assay [16] it was -0.23; in assay [18], -0.0439; in assay [19], 0.563. Moreover, the composite Z-score in assay [2] is 0.326 (inactive). Further, the z-score was 0.325 in assay [17] and 0.669 (inactive) in assay [20].

With `COc1ccccc1CN1C(=O)c2ccccc2[C@](Cc2ccccc2I)(C(=O)NCc2ccccc2)[C@@H]1c1ccc(CO)cc1`, the composite z-score in assay [1] was 0.717; in assay [3] it was -0.0682; in assay [4], -0.0211; in assay [5], 0.345; in assay [6], 1.77; in [7] it was 0.729. Also, the composite z-score is 0.505 in assay [8]; -0.748 in assay [9]; -0.0126 in [10]; -0.0448 in assay [11]; 0.406 in assay [12]; -0.2 in [13]. For the same molecule, the composite z-score in assay [14] was 0.414; in assay [15], -0.526; in assay [16], -0.243; in assay [18] it was -0.88; in [19], 0.687. Also, the composite Z-score in assay [2] is 0.265 (inactive). The z-score is 0.109 in assay [17] and 0.0375 (inactive) in [20].

In the case of `C=CCN1C(=O)[C@]2(Cc3ccccc31)N=C(c1ccc(OCCCO)cc1)O[C@@H]2c1ccccc1`, the composite z-score was -0.171 in assay [1]; 0.0562 in assay [3]; 0.121 in [4]; 0.253 in [5]; 2.37 in assay [6]; 0.339 in assay [7]. Moreover, the composite z-score was 0.965 in [8]; 0.569 in assay [9]; 1.08 in assay [10]; 0.599 in assay [11]; 1.22 in assay [12]; 0.436 in assay [13]. Also, the composite z-score amounted to 0.585 in assay [14]; 1.36 in [15]; 1.65 in assay [16]; 0.366 in assay [18]; 0.322 in assay [19]. Further, the composite Z-score in [2] is 2.13 (inactive). Further, the z-score was 0.188 in assay [17] and -1.39 (inactive) in [20].

As for `CC(C)C(=C=CC[C@H](O)c1ccccc1OCCO)CCO`, the composite z-score in [1] was -0.415; in [3], -0.0947; in assay [4], -0.045; in assay [5] it was 0.707; in assay [6] it was 0.989; in assay [7], 0.342. Moreover, the composite z-score is 0.829 in assay [8]; -0.332 in assay [9]; -0.284 in assay [10]; 0.526 in assay [11]; 0.0618 in assay [12]; 0.101 in assay [13]. For the same molecule, the composite z-score in assay [14] amounted to 0.217; in assay [15], 0.0251; in assay [16], 0.465; in [18], 0.653; in [19] it was 0.417. Also, in assay [2], the composite Z-score was -0.172 (inactive). Also, the z-score in assay [17] was 0.205; in assay [20], 0.27 (inactive).
